# According to PubChem BioAssay (NCATS):
# A number with no mark means an inactive call. Records with an inconclusive call do not appear. Active and inactive are the calls of the source. Unless noted, the call rests on the fitted dose curve; in most records, active means well fitted curve in the direction sought with a large enough effect; inconclusive means small, poorly fitted or top-dose-only effect, or another doubt; inactive means no such curve, though single readings can be large; an effect the other way counts as inactive or inconclusive.
# Columns and labels:
# [1] = target: ATP-dependent 6-phosphofructokinase (Trypanosoma brucei brucei) (UniProt O15648); experiment: qHTS Assay to Find Inhibitors of T. brucei phosphofructokinase: hit validation (AID 492961);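 further: luminescence reports ADP formed as PFK phosphorylates fructose-6-phosphate with ATP; series mostly up to about 51 µM; on the % scale 0 is the no-effect control and ±100 the full control effect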
# Chain of ATP-dependent 6-phosphofructokinase (Trypanosoma brucei brucei) (O15648 whole entry, looked up): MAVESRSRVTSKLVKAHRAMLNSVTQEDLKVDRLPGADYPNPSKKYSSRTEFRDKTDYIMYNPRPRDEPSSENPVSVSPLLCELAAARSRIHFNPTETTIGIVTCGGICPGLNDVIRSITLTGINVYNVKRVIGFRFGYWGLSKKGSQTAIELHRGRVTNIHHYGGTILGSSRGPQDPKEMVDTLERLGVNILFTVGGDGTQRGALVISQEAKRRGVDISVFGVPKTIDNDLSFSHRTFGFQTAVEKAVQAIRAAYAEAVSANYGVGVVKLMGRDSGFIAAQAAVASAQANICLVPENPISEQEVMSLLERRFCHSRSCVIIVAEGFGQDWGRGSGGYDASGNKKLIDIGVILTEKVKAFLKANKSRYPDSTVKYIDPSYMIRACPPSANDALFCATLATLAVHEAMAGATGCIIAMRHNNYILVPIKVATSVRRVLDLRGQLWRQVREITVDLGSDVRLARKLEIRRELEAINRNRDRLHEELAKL
# How it was run: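 Inhibition of parasite PFK is measured as reduced ADP formation, quantified via luciferase after ATP depletion. Assay used 0.1 mM ATP, 0.5 mM F6P, 1.25 nM enzyme, 45 min incubation.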
# [2] = qHTS Assay for Identification of Small Molecule Inducers of Hypoxia Response (AID 2120; active means well fitted curve in the direction sought with a large enough effect in the signal ratio, with a control signal flat, not every such curve was filed as active; the % refers to the signal ratio; further: 0% is about no effect)
# How it was run: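 HRE-bla ME-180, 2500 cells/well, 0.5% dialyzed FBS medium; cpd titration, 17 h 37 degrees C; CCF4 2.5 h RT; Ex 405, Em 460/530 ratio -> %Activity, AC50.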
# [3] = qHTS for differential inhibitors of proliferation of Plasmodium falciparum line 7G8 (AID 1815);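 further: parasite growth measured after three days of incubation; plate controls were vehicle wells for no effect and reference inhibitor wells for full effect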
# [4] = qHTS for differential inhibitors of proliferation of Plasmodium falciparum line GB4 (AID 1816);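 further: parasite growth measured after 72 h incubation; 0% = vehicle DMSO and -100% = reference inhibitor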
# [5] = qHTS for differential inhibitors of proliferation of Plasmodium falciparum line 3D7 (AID 1876);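 further: parasite growth measured after three days of culture; 0% = vehicle wells and -100% = reference inhibitor wells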
# [6] = qHTS for differential inhibitors of proliferation of Plasmodium falciparum line D10 (AID 1877);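 further: parasites grown with compound for 72 h before DNA staining; plate controls were vehicle wells for no effect and reference inhibitor wells for full effect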
# [7] = qHTS for differential inhibitors of proliferation of Plasmodium falciparum line Dd2 (AID 1882);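 further: series mostly up to about 29 µM; compound exposure of 72 h on infected erythrocytes; plate controls were DMSO vehicle for no effect and 0.29 µM artemisinin for full effect; nearly all actives have a fitted effect of over 65% in size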
# How it was run: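 RBC culture, 0.3% parasitemia / 2.5% Hct final; cpd added by pin tool in DMSO; 72 h, 37 C, 5% CO2; lysis buffer + SYBR Green I, o/n RT dark; FI 485/535; norm. to artemisinin 0.29 uM and DMSO.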
# [8] = qHTS for differential inhibitors of proliferation of Plasmodium falciparum line W2 (AID 1883);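 further: parasites grown with compound for 72 h before lysis and staining; 0% = vehicle wells and -100% = control inhibitor wells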
# [9] = qHTS for differential inhibitors of proliferation of Plasmodium falciparum line HB3 (AID 1886);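 further: parasites grown with compound for 72 h before SYBR Green readout; plate controls were vehicle for no effect and reference inhibitor for full effect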
# [10] = target: Ferritin light chain (Equus caballus) (UniProt P02791); experiment: qHTS Validation Assay for Identification of Novel General Anesthetics (AID 2323); further: series mostly up to about 77 µM; on the % scale 0 is the no-effect control and ±100 the full control effect
# Chain of Ferritin light chain (Equus caballus) (P02791 2-175 limits assumed): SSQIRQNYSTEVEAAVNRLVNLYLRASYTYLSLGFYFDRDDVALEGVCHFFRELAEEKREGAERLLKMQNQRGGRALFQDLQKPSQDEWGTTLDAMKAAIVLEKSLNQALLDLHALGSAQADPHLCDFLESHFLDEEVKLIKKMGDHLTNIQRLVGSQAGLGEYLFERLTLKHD
# How it was run: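 10 uM horse-spleen apoferritin + 1-AMA (50% saturated, PBS); cpd pin-transferred, 10 min RT. Ex 380/Em 535 nm endpoint. Activity normalized between free 1-AMA and 1-AMA/apoferritin; 4-parameter Hill fit of concentration-response.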
# [11] = target: ATP-dependent DNA helicase Q1 (Homo sapiens) (UniProt P46063); experiment: qHTS Validation Assay for Inhibitors of RecQ-Like Dna Helicase 1 (RECQ1) (AID 2353);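 further: plate controls were DMSO vehicle for no effect and enzyme-free control for full effect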
# Chain of ATP-dependent DNA helicase Q1 (Homo sapiens) (P46063 whole entry, looked up): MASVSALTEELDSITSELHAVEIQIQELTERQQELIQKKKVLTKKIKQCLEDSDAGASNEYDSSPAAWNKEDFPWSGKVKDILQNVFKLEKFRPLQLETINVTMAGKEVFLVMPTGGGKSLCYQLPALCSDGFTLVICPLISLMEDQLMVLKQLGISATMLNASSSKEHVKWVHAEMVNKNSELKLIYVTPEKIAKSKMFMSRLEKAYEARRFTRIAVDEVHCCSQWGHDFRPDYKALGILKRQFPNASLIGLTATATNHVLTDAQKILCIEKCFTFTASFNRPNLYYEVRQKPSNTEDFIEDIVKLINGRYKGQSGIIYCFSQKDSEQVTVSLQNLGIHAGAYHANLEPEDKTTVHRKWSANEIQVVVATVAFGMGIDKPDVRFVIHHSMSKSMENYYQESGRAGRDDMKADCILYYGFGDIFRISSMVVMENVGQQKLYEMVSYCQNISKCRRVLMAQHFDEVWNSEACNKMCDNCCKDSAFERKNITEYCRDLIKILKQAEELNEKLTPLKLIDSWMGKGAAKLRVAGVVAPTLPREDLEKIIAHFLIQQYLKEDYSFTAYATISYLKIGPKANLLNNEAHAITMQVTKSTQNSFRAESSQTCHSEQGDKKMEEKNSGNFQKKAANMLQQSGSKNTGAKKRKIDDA
# How it was run: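 RECQ1T1 50 nM; forked duplex (20 bp + 30-nt ss tails) 200 nM, ATP 2 mM final; pH 8.0, 2 mM MgCl2, 2.5 ug/ml poly(dI-dC); 15 min compound preincubation; discontinuous kinetic read over 2 h at RT.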
# [12] = Validation screen for small molecules that induce DNA re-replication in MCF 10A normal breast cells (AID 463097); further: 0% is about no effect; nearly all actives have a fitted effect of over 60% in size
# How it was run: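 250 MCF 10A cells/well; compound pin-transferred; 48 hr, 37 C, 5% CO2; Hoechst 40 min; imaged 405/500-530 nm. Hits = more high-intensity nuclei.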
# [13] = Quantitative high throughput screen for delayed death inhibitors of the malarial parasite plastid, 96 hour incubation (AID 488745); further: series mostly up to about 29 µM; on the % scale 0 is the no-effect control and ±100 the full control effect; nearly all actives have a fitted effect of over 70% in size
# How it was run: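 Two-generation (96 h) exposure of luciferase-reporter P. falciparum in erythrocytes, 2% hematocrit, 0.1% parasitemia final, 37 C, 5% CO2, RPMI 1640 with 0.5% Albumax. Growth inhibition scored by reduced luminescence.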
# [14] = Quantitative high throughput screen for delayed death inhibitors of the malarial parasite plastid, 48 hour incubation (AID 488752); further: on the % scale 0 is the no-effect control and ±100 the full control effect; nearly all actives have a fitted effect of over 65% in size
# How it was run: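 Cultures: infected erythrocytes at final 2% hematocrit and 0.1% parasitemia in Albumax-supplemented RPMI. Parasites express integrated firefly luciferase. Incubation with compound lasts 48 h before luminescent detection of remaining reporter activity.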
# [15] = target: M-phase phosphoprotein 8 (Homo sapiens) (UniProt Q99549); experiment: qHTS Validation Assay for Inhibitors for MPP8 Chromodomain Interactions with Methylated Histone Tails (AID 488949);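 further: AlphaScreen signal from MPP8 chromodomain bound to biotinylated H3K9me3 peptide; top concentration of the series differs between compounds; on the % scale 0 is the no-effect control and ±100 the full control effect; nearly all actives have a fitted effect of over 55% in size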
# Chain of M-phase phosphoprotein 8 (Homo sapiens) (Q99549 whole entry, looked up): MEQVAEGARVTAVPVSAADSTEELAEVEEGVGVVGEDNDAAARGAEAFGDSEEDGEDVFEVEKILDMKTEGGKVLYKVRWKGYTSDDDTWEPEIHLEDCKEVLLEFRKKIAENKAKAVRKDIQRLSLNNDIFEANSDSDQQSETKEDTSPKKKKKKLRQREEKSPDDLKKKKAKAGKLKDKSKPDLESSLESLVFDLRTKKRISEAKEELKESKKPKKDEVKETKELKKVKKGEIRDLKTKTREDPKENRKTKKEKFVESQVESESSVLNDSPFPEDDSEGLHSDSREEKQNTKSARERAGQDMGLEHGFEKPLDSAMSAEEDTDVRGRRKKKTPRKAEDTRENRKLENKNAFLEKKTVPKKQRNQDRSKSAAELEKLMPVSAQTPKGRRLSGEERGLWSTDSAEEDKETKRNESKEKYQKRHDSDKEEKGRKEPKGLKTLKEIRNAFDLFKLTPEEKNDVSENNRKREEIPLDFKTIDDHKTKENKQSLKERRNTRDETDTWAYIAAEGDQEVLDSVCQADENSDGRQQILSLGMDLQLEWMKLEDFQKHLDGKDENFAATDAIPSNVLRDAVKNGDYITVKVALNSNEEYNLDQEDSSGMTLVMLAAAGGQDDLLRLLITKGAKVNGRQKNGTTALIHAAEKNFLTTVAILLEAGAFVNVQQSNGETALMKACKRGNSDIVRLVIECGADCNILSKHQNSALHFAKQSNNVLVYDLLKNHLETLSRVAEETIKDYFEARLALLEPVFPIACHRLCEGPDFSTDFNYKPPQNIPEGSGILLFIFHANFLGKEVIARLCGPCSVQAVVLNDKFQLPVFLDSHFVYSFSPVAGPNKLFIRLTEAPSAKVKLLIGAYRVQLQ
# How it was run: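 AlphaScreen read-out: streptavidin donor and nickel chelate acceptor beads (final 10 ug/mL), 30 min in the dark at RT. Complex of 50 nM MPP8 and 50 nM b-H3(1-18)K9me3 peptide had been exposed to compounds for 30 min beforehand.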
# [16] = target: Transient receptor potential cation channel subfamily V member 1 (Homo sapiens) (UniProt Q8NER1); experiment: HTS Assay for Compounds that Act as Enhancers of the Vanilloid Receptor 1 (AID 488979); further: 0% is about no effect
# Chain of Transient receptor potential cation channel subfamily V member 1 (Homo sapiens) (Q8NER1 whole entry, looked up): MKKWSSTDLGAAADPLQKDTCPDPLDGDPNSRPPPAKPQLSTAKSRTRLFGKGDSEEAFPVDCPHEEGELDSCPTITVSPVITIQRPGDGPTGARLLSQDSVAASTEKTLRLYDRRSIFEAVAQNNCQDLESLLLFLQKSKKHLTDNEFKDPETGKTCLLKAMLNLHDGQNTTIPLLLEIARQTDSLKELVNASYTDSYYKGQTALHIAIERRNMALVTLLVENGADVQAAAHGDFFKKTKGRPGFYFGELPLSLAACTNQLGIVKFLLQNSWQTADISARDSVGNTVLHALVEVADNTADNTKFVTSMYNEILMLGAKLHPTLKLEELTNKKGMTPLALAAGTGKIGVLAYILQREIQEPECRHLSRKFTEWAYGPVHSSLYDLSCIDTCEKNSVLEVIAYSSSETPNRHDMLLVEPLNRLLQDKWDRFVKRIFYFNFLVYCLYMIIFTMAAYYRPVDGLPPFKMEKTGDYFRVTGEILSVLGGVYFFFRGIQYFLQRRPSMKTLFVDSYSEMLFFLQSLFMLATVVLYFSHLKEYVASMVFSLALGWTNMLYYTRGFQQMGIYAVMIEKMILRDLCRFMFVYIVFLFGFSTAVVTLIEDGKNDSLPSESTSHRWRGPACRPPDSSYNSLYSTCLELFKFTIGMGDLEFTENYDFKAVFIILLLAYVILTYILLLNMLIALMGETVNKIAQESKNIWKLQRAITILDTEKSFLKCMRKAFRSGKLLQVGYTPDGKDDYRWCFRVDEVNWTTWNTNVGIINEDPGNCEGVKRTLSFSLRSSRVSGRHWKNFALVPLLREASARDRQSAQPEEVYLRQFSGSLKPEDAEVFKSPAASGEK
# How it was run: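 TRPV1 cells loaded with Fluo-8 calcium dye; compound added and Ca2+ signal (ex 480/em 520 nm) followed 3 min, then capsaicin at EC20 added and read 2 more min to detect enhancement.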
# [17] = target: Thyrotropin receptor (Homo sapiens) (UniProt P16473); experiment: qHTS Assay for Antagonists of the Thyroid Stimulating Hormone Receptor (AID 488980); further: series mostly up to about 58 µM; 0% is about no effect
# Chain of Thyrotropin receptor (Homo sapiens) (P16473 whole entry, looked up): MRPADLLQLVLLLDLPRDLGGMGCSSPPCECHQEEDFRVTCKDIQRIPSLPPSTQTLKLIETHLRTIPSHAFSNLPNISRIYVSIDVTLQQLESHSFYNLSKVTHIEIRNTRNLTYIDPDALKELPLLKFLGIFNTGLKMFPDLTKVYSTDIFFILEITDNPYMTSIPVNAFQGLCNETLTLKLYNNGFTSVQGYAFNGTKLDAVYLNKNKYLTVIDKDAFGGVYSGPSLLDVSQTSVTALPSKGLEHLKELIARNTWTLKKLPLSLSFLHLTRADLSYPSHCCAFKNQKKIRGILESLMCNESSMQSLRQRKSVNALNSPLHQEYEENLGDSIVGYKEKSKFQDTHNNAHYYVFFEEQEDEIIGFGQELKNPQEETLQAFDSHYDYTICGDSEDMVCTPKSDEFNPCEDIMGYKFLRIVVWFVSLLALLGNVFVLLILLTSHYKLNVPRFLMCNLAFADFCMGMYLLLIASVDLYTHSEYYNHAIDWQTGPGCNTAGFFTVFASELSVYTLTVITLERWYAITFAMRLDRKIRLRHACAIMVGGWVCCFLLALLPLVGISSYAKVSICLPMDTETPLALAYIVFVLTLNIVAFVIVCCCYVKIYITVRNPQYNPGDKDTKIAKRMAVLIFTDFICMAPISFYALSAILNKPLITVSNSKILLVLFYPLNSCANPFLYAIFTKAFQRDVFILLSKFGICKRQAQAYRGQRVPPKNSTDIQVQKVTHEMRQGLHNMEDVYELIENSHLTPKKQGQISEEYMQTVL
# How it was run: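 TSHR-HEK293 cells; 70 uM RO 20-1724 PDE inhibitor; compound + EC80 TSH (4 nM final); anti-cAMP cryptate antibody/cAMP-d2 in lysis buffer, 30 min RT; HTRF 665/620 nm read.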
# [18] = target: Thyrotropin-releasing hormone receptor (Homo sapiens) (UniProt P34981); experiment: qHTS for Small Molecule Agonists and Allosteric Enhancers of Human TRH Receptor: Validation Screen for Agonists (AID 493127;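 active means calcium activation more than 3 SD above the typical response in the agonist read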;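 further: intracellular calcium rise by fluo-8 fluorescence before TRH EC20 addition; 0% is about no effect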); conditions: TRH receptor agonist cell assay; at 2 µM; stronger effect = higher value
# Chain of Thyrotropin-releasing hormone receptor (Homo sapiens) (P34981 whole entry, looked up): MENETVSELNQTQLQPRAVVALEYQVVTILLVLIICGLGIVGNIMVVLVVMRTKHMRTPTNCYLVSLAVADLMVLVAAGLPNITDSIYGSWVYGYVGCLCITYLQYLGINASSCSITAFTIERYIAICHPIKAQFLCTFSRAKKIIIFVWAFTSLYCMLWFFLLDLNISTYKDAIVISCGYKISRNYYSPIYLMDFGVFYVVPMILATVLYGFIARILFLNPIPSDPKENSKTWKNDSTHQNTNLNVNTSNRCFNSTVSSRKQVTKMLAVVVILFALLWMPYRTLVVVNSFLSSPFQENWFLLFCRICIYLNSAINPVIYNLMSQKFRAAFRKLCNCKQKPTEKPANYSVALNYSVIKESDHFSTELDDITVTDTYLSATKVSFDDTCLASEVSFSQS
# How it was run: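 Kinetic fluorescence assay of agonist-induced calcium release: overnight-plated TRHR cells, room-temperature fluo-8 loading, baseline then compound addition with per-second reads.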
# [19] = target: Galactokinase (Homo sapiens) (UniProt P51570); experiment: qHTS Validation Assay for Inhibitors of Human Galactokinase (GALK) (AID 493189); further: 0% is about no effect
# Chain of Galactokinase (Homo sapiens) (P51570 whole entry, looked up): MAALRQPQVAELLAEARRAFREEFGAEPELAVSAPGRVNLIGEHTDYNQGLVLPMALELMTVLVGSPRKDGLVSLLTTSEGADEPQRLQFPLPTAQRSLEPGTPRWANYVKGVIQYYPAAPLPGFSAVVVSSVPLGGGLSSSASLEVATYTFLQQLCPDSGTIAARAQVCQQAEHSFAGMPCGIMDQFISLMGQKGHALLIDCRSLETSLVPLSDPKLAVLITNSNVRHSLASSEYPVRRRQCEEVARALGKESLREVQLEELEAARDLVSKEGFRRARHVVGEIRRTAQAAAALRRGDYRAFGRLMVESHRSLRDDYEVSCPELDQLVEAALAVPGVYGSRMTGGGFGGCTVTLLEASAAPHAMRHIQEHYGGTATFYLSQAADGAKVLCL
# How it was run: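 Luminescence from leftover ATP (Kinase-Glo Plus, 10 min) served as read-out after a 1 h room-temperature reaction of 5 nM GALK, 100 uM galactose and 35 uM ATP at pH8.0.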
# [20] = Validation screen for small molecules that induce DNA re-replication in SW480 colon adenocarcinoma cells (AID 504364); further: 0% is about no effect
# How it was run: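 Hoechst-stained SW480 nuclei, imaged at 405 nm excitation after 48 hr compound exposure, were counted for elevated DNA content as the re-replication signal.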
smiles,measurement,setting,value
O=C(O)Cn1c(C(=O)Nc2nc(-c3ccccc3Cl)cs2)cc2ccccc21,outcome,[1],inactive
CCCCC1(COC(=O)CCC(=O)O)C(=O)N(c2ccccc2)N(c2ccccc2)C1=O,outcome,[1],inactive
CC(=O)Nc1cccc(O)c1,outcome,[2],inactive
same,outcome,[1],inactive
FC(F)(F)C(Cl)Br (stereo not drawn),outcome,[2],inactive
same,outcome,[1],inactive
CN1C(C)(C)CCCC1(C)C,outcome,[3],inactive
same,outcome,[4],inactive
same,outcome,[5],inactive
same,outcome,[6],inactive
same,outcome,[7],inactive
same,outcome,[8],inactive
same,outcome,[9],inactive
same,outcome,[10],inactive
same,outcome,[11],inactive
same,outcome,[12],inactive
same,outcome,[13],inactive
same,outcome,[14],inactive
same,outcome,[15],inactive
same,outcome,[16],inactive
same,outcome,[17],inactive
same,activation,[18],0.688%
same,outcome,[19],inactive
same,outcome,[20],inactive
CCN(CC)C(=O)c1cccc(C)c1,outcome,[2],inactive
same,outcome,[1],inactive
CC(=O)Nc1ccccc1,outcome,[2],inactive
same,outcome,[1],inactive
COc1ccccc1Oc1c(NS(=O)(=O)c2ccc(C(C)(C)C)cc2)nc(-c2ncccn2)nc1OCCO,outcome,[1],inactive
NCC1CCC(C(=O)Oc2ccc(CCC(=O)O)cc2)CC1 (stereo not drawn),outcome,[1],inactive
O=C1C(c2[nH]c3ccccc3c2O)=Nc2ccccc21,outcome,[2],inactive
O=C(c1ccccc1)C(O)c1ccccc1 (stereo not drawn),outcome,[2],inactive
same,outcome,[1],inactive
OCc1ccc(Cl)cc1Cl,outcome,[1],inactive
CCCCCCCC(=O)OCC(COC(=O)CCCCCCC)OC(=O)CCCCCCC,outcome,[2],inactive
same,outcome,[1],inactive
CC(=O)Nc1ccc(C(=O)O)cc1,outcome,[2],inactive
same,outcome,[1],inactive
CCCCCCCCCCOc1cc2c(=O)c(C(=O)OCC)c[nH]c2cc1OCC,outcome,[1],inactive
CC(CSC(=O)c1ccccc1)C(=O)N1C[C@@H](Sc2ccccc2)C[C@H]1C(=O)O (stereo partly drawn),outcome,[1],inactive
Cc1ccccc1N=Nc1ccc(N=Nc2c(O)ccc3ccccc23)c(C)c1,outcome,[1],inactive
Cc1c(Cn2ccnc2)c2ccccc2n1CCC(=O)O,outcome,[1],inactive
O=C(OOC(=O)c1ccccc1)c1ccccc1,outcome,[1],inactive
C=CCSCC1Nc2cc(Cl)c(S(N)(=O)=O)cc2S(=O)(=O)N1 (stereo not drawn),outcome,[1],inactive
CC1CC(OC(=O)c2ccccc2O)CC(C)(C)C1 (stereo not drawn),outcome,[1],inactive
O=c1[nH]c(=O)c2ccccc2o1,outcome,[1],inactive
Cc1ccsc1C(=CCCN1CCC[C@@H](C(=O)O)C1)c1sccc1C,outcome,[1],inactive
CN1CCN(C(=O)C2CCCCC2)CC1,outcome,[1],inactive
COc1ccc(O)cc1,outcome,[2],inactive
same,outcome,[1],inactive
CC(=O)OCC(COC(C)=O)OC(C)=O,outcome,[2],inactive
same,outcome,[1],inactive
CNc1c2c(nn1C)CCCC2,outcome,[1],inactive
